Screening results from PubChem.
An excerpt weighted towards active compounds, which were near 1.1% of everything screened.
GALK inh: qHTS Assay for Inhibitors of Human Galactokinase (GALK). P51570. Purified GALK, Kinase-Glo residual ATP luminescence. Potency, µM (titrated, usually from 57.5 µM), hits mostly inhibitors. 270,000 tested, 0.007% active. AID 1868, 2009
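Luminescence from leftover ATP (Ultra-Glo luciferase/luciferin) served as read-out after a 1 h room-temperature reaction of 5 nM GALK with 35 uM ATP and 100 uM galactose.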
rTrxR1 inhibitor: qHTS Assay for Inhibitors of Mammalian Selenoprotein Thioredoxin Reductase 1 (TrxR1): qHTS. Thioredoxin reductase 1, cytoplasmic (Rattus norvegicus), O89049. recombinant rTrxR1, NADPH fluorescence consumption, selenite substrate. Potency, µM (doses to about 114 µM), actives largely listed as inhibitors. 390,000 tested, 1% active. AID 588453, 2011; note: nearly all actives have a fitted effect of over 65% in size
Target sequence (O89049 whole entry, looked up): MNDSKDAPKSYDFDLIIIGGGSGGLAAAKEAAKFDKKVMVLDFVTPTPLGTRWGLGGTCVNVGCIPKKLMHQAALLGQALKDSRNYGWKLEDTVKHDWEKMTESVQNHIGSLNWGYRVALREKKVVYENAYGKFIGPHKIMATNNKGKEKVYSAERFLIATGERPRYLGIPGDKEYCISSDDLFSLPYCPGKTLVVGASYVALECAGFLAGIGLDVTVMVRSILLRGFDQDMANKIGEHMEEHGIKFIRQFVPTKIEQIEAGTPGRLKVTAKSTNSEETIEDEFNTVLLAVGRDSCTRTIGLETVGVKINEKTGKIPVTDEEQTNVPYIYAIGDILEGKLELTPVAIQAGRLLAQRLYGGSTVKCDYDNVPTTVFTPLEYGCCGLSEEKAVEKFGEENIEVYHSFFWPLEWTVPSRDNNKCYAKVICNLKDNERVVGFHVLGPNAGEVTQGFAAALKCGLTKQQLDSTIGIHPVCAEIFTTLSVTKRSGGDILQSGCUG
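Rat TrxR1 (90 nM in the dispensed reagent) was pre-reduced with 400 uM NADPH for 5 min at room temperature, then incubated with compound for 15 min. After 400 uM selenite was added, NADPH fluorescence (Ex 340/Em 450 nm) was followed for 8 min.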
TrxR1 substrate: qHTS Assay for Substrates of Mammalian Selenoprotein Thioredoxin Reductase 1 (TrxR1): qHTS; Thioredoxin reductase 1, cytoplasmic (Rattus norvegicus), O89049; purified TrxR1 substrate turnover, NADPH consumption readout; Potency, µM (highest dose often 114 µM); 390,000 tested, 0.01% active; note: nearly all actives have a fitted effect of over 50% in size
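Rat TrxR1, dispensed at 90 nM, was prereduced with 400 uM NADPH (final) for 5 min at ~22 deg C, then incubated with compound 15 min before 400 uM selenite. A first-read NADPH fluorescence drop versus no-compound background flagged substrates.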
miR-21 act: qHTS Assay for Modulators of miRNAs and/orActivators of miR-21 | HeLa miR-21 FLuc reporter, luciferase, 48 h | Potency, µM (titrated, usually from 38.3 µM), most hits filed as activators | 340,000 tested, under 10 active;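 note: miR-21 action dims this reporter so a rising signal means less miR-21 action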
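HeLa cells endogenously expressing miR-21, stably carrying CMV-driven firefly luciferase with a downstream miR-21 binding site, 2000 cells/well. Titrations up to approximately 40 uM, 48 hours; luciferase luminescence read.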
PINK1 modulator: A Quantitative High throughput Screen to Identify Chemical Modulators of PINK1 Expression; PINK1 immunofluorescence, high-content cytometry, 24 h; Potency, µM (series often up to 76.6 µM), usual class: activators; 410,000 tested, 0.2% active; AID 624263, 2012; active = well fitted activation curve with a large enough effect; inconclusive = small, poorly fitted or top-dose-only effect; cell line not stated here; note: nearly all actives have a fitted effect of over 65% in size
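Fluorescence from anti-PINK1 antibody, together with nuclear and cell stains, was scanned on a laser-scanning cytometer. Before staining, stable-line cells were incubated 24 hours with compounds at 5 concentrations; primary antibody 12 h at 10 degrees C.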
Hits are given with their value; n = inactive; u = inconclusive; x = no result given. Unless noted, calls come from the whole dose curve; as a rule, active = well fitted curve in the direction sought with a large enough effect; inconclusive = small, poorly fitted or top-dose-only effect, or another doubt; inactive = no such curve, though single readings can be large; an effect the other way counts as inactive or inconclusive.

SMILES	GALK inh	rTrxR1 inhibitor	TrxR1 substrate	miR-21 act	PINK1 modulator
CCOc1cccc(C(=O)NC(=S)Nc2cccnc2)c1	x	n	n	n	n
CN1CCN(C2=C(Cl)C(=O)N(c3ccc(Cl)c(Cl)c3)C2=O)CC1	n	16µM	n	n	n
CN1C(=O)C(O)(CC(=O)/C=C/c2ccco2)c2ccccc21 (stereo not drawn)	n	n	n	n	n
Cc1ccn2c(NC3CCCC3)c(-c3ccsc3)nc2c1	n	n	n	n	n
CCCCN(CCC#N)c1ccc(/C=C/c2ccnc3ccccc23)cc1	x	n	n	x	x
Cc1ccn2c(NC3CCCCC3)c(-c3cccc(SC4CCCCC4)c3)nc2c1	x	n	n	x	20µM
COc1cc(CNC2CCCC2)cc(Cl)c1OCc1ccccc1Cl	n	89.1µM	n	n	u
Cc1ccc(C(=O)c2ccc(C)cc2)cc1	n	n	n	n	n
CCN1CCN(c2ncc3c(n2)CCN(Cc2ccccc2C)C3)CC1	x	n	n	n	n
O=C(NCc1ccco1)[C@@H]1CCCN1C(=O)c1cccs1	n	79.4µM	n	n	n
CC1CCCCC1NC(=O)COCc1cc(-c2cccs2)on1 (stereo not drawn)	n	44.7µM	n	n	n
COc1ccc(C(=O)Nc2ccc(C(=O)OCc3cc(=O)n4nc(C5CC5)sc4n3)cc2)cc1	x	n	n	n	n
COc1cc(CNC2CCCC2)cc(Cl)c1OCc1ccc(F)cc1	n	n	n	u	n
CCCCCCC(=O)N(O)C1CC(=O)N(c2ccc(Br)cc2)C1=O (stereo not drawn)	n	22µM	n	n	n
Cc1ccc(C(=O)OCC(=O)N(CC(C)C)c2c(N)n(Cc3ccccc3)c(=O)[nH]c2=O)cc1[N+](=O)[O-]	x	n	n	x	n
O=C1OC(c2ccccc2)=NC12CC2c1ccc(Cl)cc1 (stereo not drawn)	n	7.9µM	n	n	n
COc1ccc(-n2c(=O)c(-c3cccs3)nc3cnc(Nc4ccccc4)nc32)cc1	x	x	x	x	4.5µM
NC(=O)c1ccccc1NC(=S)NC(=O)CCc1ccccc1	n	n	n	n	n
Cc1ccc(C(=O)c2no[n+]([O-])c2C(=O)c2ccc(C)cc2)cc1	x	0.891µM	n	n	n
N#C/C(=C\c1ccccn1)c1nc2ccccc2s1	n	56.2µM	n	n	u
CCCCN(C(=O)CCC(=O)O)C1CC(=O)N(c2ccc(OCCC)cc2)C1=O (stereo not drawn)	n	n	n	n	n
O=C(Cn1ncc2c([nH]c3ccccc32)c1=O)NCCCN1CCN(c2ccc(F)cc2)CC1	x	n	n	n	n
CN(Cc1cnc2ccccn12)C(=O)c1cc(NC(=O)c2ccccc2)cc2ncn(C3CCCC3)c12	x	x	x	x	n
Cc1cc(C2=NNC(=NC3CC3)SC2)c(C)n1-c1ccccc1	n	n	n	u	40µM
CCNc1ncc2nc(-c3cccs3)c(=O)n(-c3ccc(OC)cc3)c2n1	x	x	x	x	n
SMILES	GALK inh	rTrxR1 inhibitor	TrxR1 substrate	miR-21 act	PINK1 modulator
O=C(Nc1ccc(OC(F)F)c(Cl)c1)c1ccccn1	n	n	n	n	n
Fc1ccc(NC(=S)Nc2ccc(F)c(Cl)c2)cc1Cl	n	u	n	u	39.8µM
Cc1ccc(NC(=O)c2cnn3c(C(F)F)cc(-c4ccccc4)nc23)c(C)c1	x	n	n	n	n
Cc1ccc(C)c(S(=O)(=O)c2cnc(SCC(=O)Nc3ccc(F)cc3F)[nH]c2=O)c1	x	n	n	n	n
CCc1ccccc1NC(=O)c1c(NC(=O)c2ccccc2)sc2c1CCCC2	x	89.1µM	n	n	n
Cc1cc(C)n2nc(CNC(=O)c3cccc(Cl)c3)nc2n1	x	n	n	n	n
O=C1C=C(c2c(O)ccc3ccccc23)c2ccccc2C1=O	x	u	79.4µM	x	n
CC(C)(C)c1ccc(C(=O)Nc2ccc(C=C(C#N)C#N)cc2)cc1	n	3.16µM	n	n	n
Nc1nc(CN2CCCCCC2)nc(Nc2ccccc2)n1	n	15.8µM	n	n	n
CCOc1ccccc1NC(=O)c1c(NC(=O)c2ccccc2)sc2c1CCCC2	x	n	n	n	n
COc1ccc(-n2c(C)cc(C3=NNC(=NC4CC4)SC3)c2C)cc1	n	n	n	n	32µM
